Data taken from PubChem BioAssay (Tox21).
Results filed as inconclusive are left out. Where a call stands in place of a potency, no number is given. A number with no mark means an inactive call. Active and inactive are the calls of the source. The call rests on the fitted dose curve; in most records, active means well fitted activation curve with a large enough effect in the repeat runs; inconclusive means weak or mixed curves; inactive means flat fitted curve, though single readings scatter.

experiment: A CellTox Green Cytotoxicity Assay to monitor cytotoxicity in HEK293 cells - 32 hour (AID 1224881); conditions: CellTox Green fluorescence; series mostly up to 76.8 µM; further: nearly all actives have a fitted effect of over 40% in size
Source text: National Center for Advancing Translational Sciences [NCATS]
NIH Chemical Genomics Center [NCGC]
U.S. Environmental Protection Agency [EPA]
National Institutes of Environmental Health Sciences [NIEHS]
National Toxicology Program [NTP]
Cell-based models are critical for drug discovery. Determining the natural cytotoxic effects resulting from test compounds is an essential research activity. A CellTox Green Cytotoxicity Assay to monitor cytotoxicity in real time of continues cell culture during 40 hours of the compound treatment was used to screen Tox21 10K library compounds in Hek293 cells. CellTox Green Cytotoxicity Assay is a nonlytic, homogeneous, biofluorescent method to measure cytotoxicity in cell culture after experimental manipulation. The assay system uses a proprietary asymmetric cyanine dye that is excluded from viable cells but preferentially stains the dead cell's DNA. […] Viable cells produce no appreciable increases in fluorescence. Therefore, the fluorescence signal produced by the binding interaction with dead cell DNA is proportional to cytotoxicity.
The mixture of Hek293 cell suspension and reagents were dispensed at 600cells/6 ul/well in 1536-well tissue culture treated black solid bottom plates using a Multidrop dispenser. After the assay plates were incubated at a 37 C/5% CO2 incubator for 5 hours, 23 nL of compounds dissolved in DMSO, positive and negative controls was transferred to the assay plate by a pintool work station. The plates were incubated at 37 C for 40 hours. The fluorescence intensity were measured at 0h, 8h, 16h, 24h, 32h and 40h time points using ViewLux plate reader during compound treatment.
Potency means the concentration at half of the fitted maximal effect.

SMILES | Potency | cytotoxicity increase
C=CCOC(=O)CCC1CCCCC1 | inactive | –
O=S(=O)(Oc1ccc(Cl)cc1)c1ccccc1 | inactive | –
Clc1ccc(Cn2c(CN3CCCC3)nc3ccccc32)cc1 | inactive | –
CO[C@@H]1[C@H](OC(=O)/C=C/C=C/C=C/C=C/C(=O)O)CC[C@]2(CO2)[C@H]1[C@@]1(C)O[C@@H]1CC=C(C)C | inactive | –
Nc1ncn([C@H]2C[C@H](O)[C@@H](CO)O2)c(=O)n1 | inactive | –
CN1Cc2cc(C(=O)N3CCC(C4CCNCC4)CC3)ccc2NC(CC(=O)O)C1=O (stereo not given) | inactive | –
CCc1cc(C2=C(C(=O)O)N(c3ccccc3C(F)(F)F)S(=O)(=O)c3ccccc32)cc2c1OCO2 | inactive | –
CC(C)O.CC(C)O.CCOC(=O)/C=C(\C)O.CCOC(=O)/C=C(\C)O.[Ti] | inactive | –
C=CC(=O)OCCOCCOCCOCCOC(=O)C=C | 54.4 µM (active) | –
CN(C)CCN(Cc1ccccc1)c1ccccn1 | inactive | –
CCCNCC(O)COc1ccccc1C(=O)CCc1ccccc1 (stereo not given) | inactive | –
CCOCC(O)COc1ccc(NC(=O)CC[S+](C)C)cc1 (stereo not given) | inactive | –
CCCCO | inactive | –
CC[N+](C)(CC)CCOC(=O)C(O)(c1ccccc1)C1CCCCC1 (stereo not given) | inactive | –
COCC(C)OC(C)=O (stereo not given) | inactive | –
CCCn1cnc2c1c(=O)n(CCCCC(C)=O)c(=O)n2C | inactive | –
O=C1CCC(=O)O1 | inactive | –
C=C(C)C(=O)OCCO | inactive | –
CCCCCCCCCCCC(=O)OC[C@@H](O)[C@H]1OC[C@H](OCCO)[C@H]1OCCO | inactive | –
CCOC(=O)c1cccnc1 | inactive | –

SMILES | Potency | cytotoxicity increase
CCCCCCCCO[C@@H]1O[C@H](CO)[C@@H](O)[C@H](O)[C@H]1O | inactive | –
C1CCCNCCC1 | inactive | –
CCO[C@H](Cc1ccc(OCCc2ccc(OS(C)(=O)=O)cc2)cc1)C(=O)O | inactive | –
CCNc1cc(O)ccc1C | 34.3 µM (active) | –
CC(=O)c1ccc2c(c1)N(CCCN1CCC(CCO)CC1)c1ccccc1S2 | 23.9 µM (active) | –
C=C1[C@H]2CC[C@@H]3[C@H]2C(C)(C)CCC[C@]13C | inactive | –
CN(C)c1ccc(CCO)cc1 | inactive | –
O=C(O)c1ccco1 | inactive | –
CC(CSC(=O)c1ccccc1)C(=O)N1C[C@@H](Sc2ccccc2)C[C@H]1C(=O)O (stereo not given in full) | – | 1.09% [at 15.8 µM]
CN(C)c1ccc(/C=C/c2ccc([N+](=O)[O-])cc2)cc1 | – | 15.1% [at 6.97 µM]
COc1ccc(-c2nc3ccc(C4=NNC(=O)CC4C)cc3[nH]2)cc1 (stereo not given) | inactive | –
Nc1cccc(S(=O)(=O)c2cccc(N)c2)c1 | inactive | –
Nc1ccc([N+](=O)[O-])c(C(F)(F)F)c1 | inactive | –
O=C(O)C1(C(=O)Nc2ccc(Cl)cc2Cl)CC1 | inactive | –
O=C(O)CC(=O)C(=O)O | inactive | –
OC(CN1CCC(Cc2ccc(F)cc2)CC1)c1ccc(Cl)cc1 (stereo not given) | 21.3 µM (active) | –
COC(C)OC | inactive | –
Cc1ccc(C(=O)Oc2ccc(C(O)CNC(C)(C)C)cc2OC(=O)c2ccc(C)cc2)cc1 (stereo not given) | 26.8 µM (active) | –
COS(=O)(=O)C(F)(F)F | inactive | –
COc1ccnc(CS(=O)c2nc3ccc(OC(F)F)cc3[nH]2)c1OC (stereo not given) | inactive | –
